Bioassay records: PubChem BioAssay, National Center for Advancing Translational Sciences (NCATS)
Sampled rows, rich in hits. Any-hit rate of the full collection: about 17%.
TDP1 cell noCPT – qHTS for Inhibitors of human tyrosyl-DNA phosphodiesterase 1 (TDP1): qHTS in cells in absence of CPT; DT40 Tdp1-/- hTDP1 cells, no CPT, ATP luminescence, 48 h; 15% of 420,000 active; AID 686978, 2013; Potency, µM (doses to about 46.2 µM), most hits filed as inhibitors; further: nearly all actives have a fitted effect of over 55% in size
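Growth kinetics read by CellTiter-Glo luminescence after ≥48 hr at 37 °C. Cells: DT40 Tdp1-/- stably carrying human TDP1, 400 per well, compound exposure in the absence of CPT (DMSO vehicle).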
TDP1 block – TDP1 (human) enzyme inhibition | recombinant TDP1, AlphaScreen DNA substrate cleavage | Q9NUW8 | 0.28% of 350,000 active | Potency, µM (highest dose often 130 µM), hits mostly inhibitors; further: nearly all actives have a fitted effect of over 40% in size
Target sequence (Q9NUW8 whole entry, looked up): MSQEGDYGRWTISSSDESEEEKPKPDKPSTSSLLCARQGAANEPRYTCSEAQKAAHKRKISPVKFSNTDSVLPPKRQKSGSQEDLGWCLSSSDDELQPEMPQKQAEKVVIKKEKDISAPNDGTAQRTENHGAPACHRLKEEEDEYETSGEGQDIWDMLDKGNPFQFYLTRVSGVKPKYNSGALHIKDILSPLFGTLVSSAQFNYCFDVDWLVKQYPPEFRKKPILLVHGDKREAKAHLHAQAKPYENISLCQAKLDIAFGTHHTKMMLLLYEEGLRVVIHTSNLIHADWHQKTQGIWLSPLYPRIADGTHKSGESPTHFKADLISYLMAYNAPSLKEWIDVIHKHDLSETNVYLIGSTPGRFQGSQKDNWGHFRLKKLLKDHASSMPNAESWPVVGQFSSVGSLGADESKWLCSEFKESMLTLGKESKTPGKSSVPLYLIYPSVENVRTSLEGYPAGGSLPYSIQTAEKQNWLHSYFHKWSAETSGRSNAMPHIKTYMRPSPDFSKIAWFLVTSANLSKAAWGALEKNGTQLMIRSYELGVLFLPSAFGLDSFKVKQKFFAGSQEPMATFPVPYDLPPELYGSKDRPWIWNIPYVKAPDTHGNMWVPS
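AlphaScreen read-out: signal falls as enzyme removes the 3' tyrosine-FITC from a 5'-biotinylated DNA oligo (15 nM, 5 min, RT). Enzyme was E. coli-made recombinant Tdp1 at 1 nM, exposed to compound for 15 min beforehand; beads 10 ug/ml, 10 min.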
DT40 TDP1 CPT – DT40-hTDP1 cell growth loss with CPT; AID 686979; 12% of 420,000 active; Potency, µM (top dose mostly 46.2 µM), most hits filed as inhibitors; chicken DT40 Tdp1-/-;hTDP1 cells + 20 nM CPT, ATP luminescence, 48 h; further: nearly all actives have a fitted effect of over 55% in size
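Cell growth measured by CellTiter-Glo luminescence after a minimum 48 h, 37 C compound exposure with 20 nM CPT in Tdp1-knockout DT40 cells stably expressing hTDP1, seeded 400/well; qHTS titration format.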
ClpP mod – qHTS Assay for Activators of ClpP; AID 651965, 2013; 1.9% of 340,000 active; Potency, µM (highest dose often 57.5 µM); purified B. subtilis ClpP, FRET peptide cleavage, 20 min; active means well fitted falling curve with a large enough effect; inconclusive means small, poorly fitted or top-dose-only effect; inactive means no such curve, though single readings can be large or run the other way; further: the source files actives as falling curves though it sought activators and does not explain the sign; nearly all actives have a fitted effect of over 65% in size
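ClpP 10 microg/mL final, pH 8 Tris/KCl buffer with BSA, glycerol, Tween-20; compound pinned in; FRET-FV substrate; RT 20 min; Ex320/Em430; ΔFRET vs ADEP 5.8 microM, DMSO, no enzyme.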
Numbers stand for hits; [ ] = remark or other dose. Unless noted, the call rests on the fitted dose curve; in most records, active means well fitted curve in the direction sought with a large enough effect; inconclusive means small, poorly fitted or top-dose-only effect, or another doubt; inactive means no such curve, though single readings can be large; an effect the other way counts as inactive or inconclusive.

COc1ccc(S(=O)(=O)N2CCCCCC2)cc1C(=O)N(C)CCOc1ccc(Cl)cc1 was read as TDP1 cell noCPT 20.6µM, TDP1 block inactive and DT40 TDP1 CPT 20.6µM.
For O=C(CCN1CCN(c2ccccc2)CC1)Nc1ccc(Cl)cc1 the results were TDP1 cell noCPT inactive, TDP1 block inactive, DT40 TDP1 CPT inactive and ClpP mod inactive.
Screening COc1cccc(-c2cnc3c(NC(C)=O)cc(-c4ccc(OC)c(OC)c4)cn23)c1 returned TDP1 cell noCPT 15µM, DT40 TDP1 CPT 10µM and ClpP mod inactive.
`CC(C)OC(=O)c1cc2c(OCC(O)CNC(C)(C)C)cccc2[nH]1` (stereo not drawn) gave TDP1 cell noCPT inactive and DT40 TDP1 CPT inconclusive.
Screening Cc1cc(C(=O)CSc2nc(N)cc(N)n2)c(C)n1C1CC1 returned TDP1 cell noCPT inactive, TDP1 block inactive and DT40 TDP1 CPT inactive.
`CCOc1ccc(CCNC(=O)c2cc3sc(CC)cc3n2C)cc1OCC` gave TDP1 cell noCPT 12µM, TDP1 block inactive, DT40 TDP1 CPT 15µM and ClpP mod inactive.
Screening COc1ccc2cc(CCNS(=O)(=O)c3ccc(C)cc3)c(=O)[nH]c2c1 returned TDP1 cell noCPT 9.2µM, TDP1 block inactive[12.3 µM], DT40 TDP1 CPT inactive and ClpP mod inactive.
COc1ccc(OC)c(CCNC(=O)c2cc3c(s2)-c2c(C)cccc2OC3)c1 was read as TDP1 cell noCPT 7.3µM, TDP1 block inactive, DT40 TDP1 CPT 12µM and ClpP mod inactive.
`CCc1cccc(NC(=O)CC(c2ccc(OC)cc2)N2Cc3ccccc3C2=O)c1` (stereo not drawn) gave TDP1 cell noCPT 16.4µM, TDP1 block inactive, DT40 TDP1 CPT 20.6µM and ClpP mod inactive.
Screening CC(=O)Oc1c(Br)cc(N(C(C)=O)S(=O)(=O)c2ccccc2)c2ccccc12 returned TDP1 cell noCPT 6.5µM, DT40 TDP1 CPT inconclusive and ClpP mod inactive.
For CCCCCCCC[n+]1c(C)n(-c2ccccc2)c2ccc(NC(C)=O)cc21 the results were TDP1 cell noCPT 0.82µM, TDP1 block inactive and DT40 TDP1 CPT 0.41µM.
`CC(C)=CCC[C@H](C)CC1Cc2[nH]c(=S)[nH]c(=O)c2C(c2ccc(F)cc2)O1` (stereo partly drawn) gave TDP1 cell noCPT inconclusive, DT40 TDP1 CPT inactive and ClpP mod inactive.
For CN(C(=O)COC(=O)CNC(=O)c1ccc(C(C)(C)C)cc1)c1c(N)n(Cc2ccccc2)c(=O)[nH]c1=O the results were TDP1 cell noCPT inactive, DT40 TDP1 CPT inactive and ClpP mod inactive.
O=C(NCC(=O)N1CCN(C/C=C/c2ccccc2)CC1)c1ccc(Br)cc1 was read as TDP1 cell noCPT 8.2µM, TDP1 block inactive, DT40 TDP1 CPT 16µM and ClpP mod inactive.
`O=C(Nc1ccc2c(c1)OCO2)c1cc(-c2ccc(Cl)cc2)on1` gave TDP1 cell noCPT inconclusive, TDP1 block inactive, DT40 TDP1 CPT inconclusive and ClpP mod inactive.
For Cc1cccc(Cc2cnc(NC(=O)C3Cc4ccc(C)cc4C(=O)O3)s2)c1 (stereo not drawn) the results were TDP1 block inactive and ClpP mod inactive.
`COc1ccc(-n2c(=O)c3ccc(C(=O)NCc4ccc(C)cc4)cc3n(CC(=O)Nc3cccc(F)c3)c2=O)cc1` gave TDP1 cell noCPT inconclusive, TDP1 block inactive, DT40 TDP1 CPT 13µM and ClpP mod inconclusive.
Screening COc1ccc(C(C)(NC(C)=O)c2nc(-c3cccc4cccnc34)cs2)cc1 (stereo not drawn) returned TDP1 cell noCPT 23.1µM, DT40 TDP1 CPT 20.6µM and ClpP mod inactive.
`COc1ccc(C(=O)OCc2c(-c3ccccc3)ncc3ccccc23)cc1` gave TDP1 cell noCPT inconclusive, TDP1 block inactive, DT40 TDP1 CPT 16µM and ClpP mod inconclusive.
Screening CCCNC(=S)Nc1ccc2nc(-c3ccccn3)c(-c3ccccn3)nc2c1 returned TDP1 cell noCPT inactive, TDP1 block inactive, DT40 TDP1 CPT inactive and ClpP mod inactive.
For CCn1cc2nc(SCC(=O)Nc3ccc(OC)cc3OC)n(Cc3ccc(OC)cc3)c(=O)c2n1 the results were TDP1 cell noCPT 2.6µM, TDP1 block inactive[0.0935 µM] and DT40 TDP1 CPT 4.1µM.
For COCCCNC(=O)c1c(N)n(-c2ccc(S(N)(=O)=O)cc2)c2nc3ccccc3nc12 the results were TDP1 cell noCPT inactive, TDP1 block inactive, DT40 TDP1 CPT inactive and ClpP mod 16µM.
For O=C(CN1CCN(S(=O)(=O)N2CCOCC2)CC1)Nc1ccc(Cl)c(Cl)c1 the results were TDP1 cell noCPT 16.4µM, TDP1 block inactive, DT40 TDP1 CPT inconclusive and ClpP mod inactive.
Oc1ccccc1CN1CCCC(N2CCN(c3cccc(C(F)(F)F)c3)CC2)C1 (stereo not drawn) was read as TDP1 cell noCPT inconclusive, DT40 TDP1 CPT 18µM and ClpP mod inactive.
COc1ccc(N2CC(NC(=O)C(=O)c3c[nH]c4ccccc34)CC2=O)cc1 (stereo not drawn) was read as TDP1 cell noCPT inactive, TDP1 block inactive, DT40 TDP1 CPT inactive and ClpP mod inactive.
For O=C1c2ccccc2NC(c2cn[nH]c2-c2ccccc2)N1O (stereo not drawn) the results were TDP1 cell noCPT inconclusive, TDP1 block inactive, DT40 TDP1 CPT inactive and ClpP mod inactive.
`Cc1ccc(CSc2nncn3c2cc2sccc23)cc1` gave TDP1 cell noCPT inactive, TDP1 block inactive, DT40 TDP1 CPT inactive and ClpP mod inactive.
COc1ccc(N(Cc2cc3cc(OC)ccc3[nH]c2=O)C(=O)c2cccnc2)cc1 was read as TDP1 cell noCPT 23µM, TDP1 block inactive, DT40 TDP1 CPT 16µM and ClpP mod inconclusive.
For CC(C)OCCCNC(=O)c1nn(C)c2c1CSc1ccccc1-2 the results were TDP1 cell noCPT 21µM, TDP1 block inactive, DT40 TDP1 CPT inconclusive and ClpP mod inactive.
Screening COc1ccc(S(=O)(=O)N2CCCCC2)cc1NC(=O)c1ccc2c(c1)OCO2 returned TDP1 cell noCPT 15µM, TDP1 block inactive, DT40 TDP1 CPT inconclusive and ClpP mod inactive.
CC(=O)N1CCN(c2nc(CC(C)C)c3c(c2C#N)CCC3)CC1 was read as TDP1 cell noCPT inconclusive, TDP1 block inactive, DT40 TDP1 CPT inactive and ClpP mod inactive.
`O/N=C(/CBr)c1ccc2ccccc2c1` gave TDP1 cell noCPT inactive, DT40 TDP1 CPT inactive and ClpP mod inactive.
For CC(C)(C)NS(=O)(=O)c1cc(C(=O)Nc2sccc2C#N)ccc1Cl the results were TDP1 cell noCPT 12µM, TDP1 block inactive, DT40 TDP1 CPT 16µM and ClpP mod inactive.
